The target in assay [1] is Regulator of G-protein signaling 4 (Homo sapiens) + Guanine nucleotide-binding protein G(o) subunit alpha (Homo sapiens) (UniProt P49798+P09471). The assay can be described thus: modulators of RGS–Galpha-o binding, primary screen, biochemical, multiplexed beads, flow cytometry, RGS4/7/8/16/19 (AID 1504).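 Further: fluorescently labeled Galpha-o bound to GDP with aluminium fluoride binding biotinylated RGS beads.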 The settings on record: multiplexed bead flow cytometry, at 10 µM.
Assay [2] addresses Ras-related C3 botulinum toxin substrate 1 (Homo sapiens) (UniProt P63000). The assay can be described thus: wildtype Rac1 GTP binding inhibitors, dose response, biochemical, multiplex bead flow cytometry (AID 1340;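 active means dose curve with midpoint inside tested range, moderate steepness, plateau gap beyond fit error, low compound glow and bead-link interference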). As to conditions: GST-Rac1 beads, Bodipy-FL-GTP binding; at 100 µM (top of the series) unless noted.
The nature of assay [3]: LAP4-GFP expression modulators in yeast, confirmation, cell-based, second cherry pick, flow cytometry (AID 2621;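 active means GFP signal as percent of the solvent control above about 150%, meaning raised reporter expression, limit read from the data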;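 further: ratio of well median GFP fluorescence to plate DMSO mean so 100% = DMSO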). As to conditions: S. cerevisiae LAP4-GFP strain, 3 h, at 10 µM, stronger effect = higher value. (In general: Flow cytometry measures light scatter and fluorescence of single cells or particles in a stream.)
A short description of assay [4]: modulators of MEP2-GFP levels in yeast, confirmation, S. cerevisiae, flow cytometry GFP, second cherry picks (AID 2622;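 active means GFP signal above 150% of the solvent control wells, that is a rise of more than half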;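 further: median channel GFP fluorescence of all gated yeast cells per well; ratio of median GFP to plate DMSO average so 100% = DMSO level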). The settings on record: S. cerevisiae MEP2-GFP strain, 3 h, at 10 µM, stronger effect = higher value.
Assay [5] can be described thus: RPL19A-GFP modulators in TOR pathway yeast, confirmation, cell-based, S. cerevisiae, flow cytometry, second cherry pick (AID 2623;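 active means under 65% GFP response relative to DMSO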;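 further: median GFP channel fluorescence per well over the all cells gate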). As to conditions: S. cerevisiae RPL19A-GFP strain, 3 h, at 10 µM, stronger effect = lower value, 100% means same as DMSO wells.
Assay [6] is described as follows: modulators of CIT2-GFP expression in yeast, confirmation, flow cytometry, second cherry pick, single plex (AID 2624;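 active means GFP response vs DMSO above about 150%, limit read from the data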;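 further: median green fluorescence per well over all gated yeast cells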). As to conditions: S. cerevisiae CIT2-GFP strain, 3 h, at 10 µM, stronger effect = higher value, DMSO control wells read 100%.
Assay [7] in a line: AGP1-GFP expression modulators, hit retest, confirmation, cell-based, flow cytometry, S. cerevisiae, cherry pick set 2 (AID 2643;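 active means over 150 percent of DMSO response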;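 further: median GFP channel fluorescence over all cells without mother daughter split; sample median GFP divided by mean DMSO control so 100% equals DMSO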). As to conditions: S. cerevisiae AGP1-GFP strain, 3 h, at 10 µM, stronger effect = higher value.
A short description of assay [8]: AGP1-GFP expression modulators, hit retest, confirmation, cell-based, flow cytometry, S. cerevisiae, cherry picks (AID 2273;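 active means GFP response above 150% of the DMSO level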;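 further: median GFP channel fluorescence over the whole cell population gate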). As to conditions: S. cerevisiae AGP1-GFP strain, 3 h, at 10 µM.
In assay [9] the target is Integrin beta-1 (Homo sapiens) + Integrin alpha-4 (Homo sapiens) (UniProt P13612+P05556). Description: inhibition of HUTS-21 binding to VLA-4, pilot screen, VLA-4 allosteric modulator project, U937 cells, HUTS-21 mAb, flow cytometry, validation set (AID 2674;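 active means inhibition above 50%, about 3 SD of the validation set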;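 further: antibody binding induced by the VLA-4 ligand LDV present at three times its Kd; 0% = LDV ligand with antibody and no compound and 100% = antibody without LDV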). The settings on record: HUTS-21 LIBS mAb binding, at 6.7 µM, stronger effect = higher value, binding induced by LDV ligand.

Assay [10] can be described thus: superoxide lowering in aged yeast cells, pilot screen, validation compound set (AID 2706;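 active means superoxide response below 65% of plate, a cut near 3 SD across the whole screen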;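 further: yeast exposed to compound for one week at 30 degrees C before staining; 100% = mean of all compound wells on the same plate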). As to conditions: S. cerevisiae aging, superoxide DHE fluorescence; at 10 µM; stronger effect = lower value.
Assay [11] has as its target Beta-adrenergic receptor kinase 1 (Homo sapiens) (UniProt P25098). Description: GRK2 binders displacing RNA aptamer, biochemical, validation, human GRK2, bead flow cytometry (AID 488806;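 active means aptamer binding inhibition above 30%, about 3 SD of noise from non-fluorescent compounds; inactive means inhibition at or below 30%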). As to conditions: bead-bound GRK2, FAM-aptamer displacement, at 10 µM, stronger effect = higher value.
For assay [12], the target named is Beta-2 adrenergic receptor (Homo sapiens) (UniProt P07550). The assay can be described thus: beta2AR agonists driving receptor internalization, pilot screen, cell-based, FAP fluorogen, flow cytometry, validation set (AID 504459;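 active means percent response above 42, roughly 3 SD of non-fluorescent test compounds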;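 further: agonist-driven loss of surface beta2AR via internalization measured by FAP dye flow cytometry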). As to conditions: Am2.2-beta2AR cells, FAP surface receptor flow cytometry; at 10 µM; stronger effect = higher value.
Assay [13] has as its target AP-2 complex subunit beta (Homo sapiens) (UniProt P63010). The assay can be described thus: inhibitors of arrestin peptide binding to AP2, pilot screen, biochemical, validation set, GST-AP2 beads, flow cytometry (AID 504541;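 active means inhibition above 54%, about 3 SD of non-fluorescent compounds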;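 further: AP2 carries R879A mutation and is captured from E. coli lysate; bead-bound FITC arrestin peptide fluorescence measuring arrestin peptide binding to AP2; 0% = DMSO wells and 100% = excess unlabeled arrestin peptide control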). The settings on record: FITC arrestin peptide, at 10 µM, stronger effect = higher value, AP2 beta2 appendage fragment, R879A mutant.
The nature of assay [14]: yeast V-ATPase proton transport modulators, S. cerevisiae, pHLuorin, HTS validation (AID 504600; in the data active means response above about 15%;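 further: plate controls were DMSO for no effect and reference compound for full effect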). The settings on record: S. cerevisiae pHLuorin cytosolic pH, at 10 µM, stronger effect = higher value.
Assay [15] concerns anti-desmoglein-3 scFv antibody binding to human DSG3. Description: inhibitors of anti-DSG3 scFv binding to DSG3, pilot screen, biochemical, validation compound set, bead-based, flow cytometry (AID 588368;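 active means binding below the plate cutoff, the plate median minus 3 SD, with a reading above zero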;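 further: signal is the median channel fluorescence of bead-bound GFP antibody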). The settings on record: Protein G beads, DSG3-Fc, scFv-GFP binding, at 10 µM, stronger effect = lower value.
The nature of assay [16]: inhibitors of fungal efflux pumps CDR1, CDR2, MDR1, pilot screen, validation compound set, multiplex, phenotypic (AID 588506;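 active means efflux inhibition above 0.42, the validation set average plus 4 SD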;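 further: Nile Red retained in cells so higher fluorescence means more efflux inhibition; 0 = negative control wells and 1 = enniatin B 25 µM full block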). The settings on record: S. cerevisiae pump-expressing triplex, Nile Red efflux flow cytometry; at 10 µM; stronger effect = higher value; the pumps come from Candida albicans.
The target in assay [17] is ATP-binding cassette sub-family B member 6 (Homo sapiens) (UniProt Q9NP58). Description: ABCB6 transporter inhibitors, pilot screen, K562-ABCB6 cells, flow cytometry, validation set (AID 588550;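 active means inhibition above the screen-wide mean plus 3 SD, about 51%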;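 further: 0% = DMSO wells and 100% = benzethonium chloride 70 µM positive control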). As to conditions: K562-ABCB6 porphyrin accumulation, 1 h, at 10 µM, stronger effect = higher value.
Assay [18] is described as follows: promoters of myeloid differentiation in arrested cells, primary screen, cell-based, GFP/MAC1 double positive, flow cytometry, validation set (AID 588685;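 active means differentiation response of at least 50%, scaled between solvent and reference control, from cells with both markers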;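 further: compound exposure lasts four days before antibody staining and flow analysis; 0% = DMSO wells and 100% = 5 µM fulvestrant positive control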). As to conditions: ER-HoxA9 marrow cells, stronger effect = higher value, normalized: vehicle 0, fulvestrant 100.

This is one part of the list. The source made the active and inactive calls. Unless noted, how the calls were made is not given here.

Regulator of G-protein signaling 4 (Homo sapiens) + Guanine nucleotide-binding protein G(o) subunit alpha (Homo sapiens), sequence (P09471 whole entry, looked up): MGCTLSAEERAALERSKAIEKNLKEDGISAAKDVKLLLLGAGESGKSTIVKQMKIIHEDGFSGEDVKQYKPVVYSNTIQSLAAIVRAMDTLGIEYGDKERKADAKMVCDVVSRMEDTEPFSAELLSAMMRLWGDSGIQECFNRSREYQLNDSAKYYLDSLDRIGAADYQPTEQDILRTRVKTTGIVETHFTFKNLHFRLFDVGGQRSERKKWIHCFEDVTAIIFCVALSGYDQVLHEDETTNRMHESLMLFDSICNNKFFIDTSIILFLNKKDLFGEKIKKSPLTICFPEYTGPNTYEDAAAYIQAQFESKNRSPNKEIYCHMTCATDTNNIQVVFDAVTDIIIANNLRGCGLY
Regulator of G-protein signaling 4 (Homo sapiens) + Guanine nucleotide-binding protein G(o) subunit alpha (Homo sapiens), sequence (P49798 whole entry, looked up): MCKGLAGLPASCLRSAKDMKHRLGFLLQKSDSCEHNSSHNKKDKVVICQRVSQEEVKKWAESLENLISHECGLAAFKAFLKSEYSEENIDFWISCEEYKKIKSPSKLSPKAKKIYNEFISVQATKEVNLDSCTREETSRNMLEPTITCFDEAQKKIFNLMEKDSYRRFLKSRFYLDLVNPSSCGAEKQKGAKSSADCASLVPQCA
ATP-binding cassette sub-family B member 6 (Homo sapiens), sequence (Q9NP58 whole entry, looked up): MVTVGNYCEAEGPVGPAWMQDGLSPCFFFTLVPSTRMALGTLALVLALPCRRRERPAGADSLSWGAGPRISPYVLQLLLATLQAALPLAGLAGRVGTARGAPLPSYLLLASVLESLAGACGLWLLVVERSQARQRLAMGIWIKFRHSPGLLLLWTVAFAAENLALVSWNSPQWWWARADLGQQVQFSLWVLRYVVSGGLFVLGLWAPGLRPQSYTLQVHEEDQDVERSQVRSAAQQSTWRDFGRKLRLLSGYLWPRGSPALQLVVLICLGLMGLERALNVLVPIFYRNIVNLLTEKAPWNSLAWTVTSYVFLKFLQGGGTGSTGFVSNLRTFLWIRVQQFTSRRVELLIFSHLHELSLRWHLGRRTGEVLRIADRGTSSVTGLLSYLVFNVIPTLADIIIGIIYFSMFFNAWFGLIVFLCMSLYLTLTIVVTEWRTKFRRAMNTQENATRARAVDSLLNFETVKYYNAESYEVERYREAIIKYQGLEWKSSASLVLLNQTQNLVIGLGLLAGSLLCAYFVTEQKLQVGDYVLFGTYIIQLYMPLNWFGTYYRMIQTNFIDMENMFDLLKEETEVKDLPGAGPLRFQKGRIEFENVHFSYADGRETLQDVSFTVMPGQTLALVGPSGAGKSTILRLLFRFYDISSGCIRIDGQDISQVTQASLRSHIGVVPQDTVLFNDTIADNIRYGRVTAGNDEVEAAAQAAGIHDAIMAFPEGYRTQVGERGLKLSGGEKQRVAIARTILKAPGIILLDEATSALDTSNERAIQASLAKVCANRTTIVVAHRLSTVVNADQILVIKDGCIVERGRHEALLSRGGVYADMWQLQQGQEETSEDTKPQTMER
Beta-2 adrenergic receptor (Homo sapiens), sequence (P07550 whole entry, looked up): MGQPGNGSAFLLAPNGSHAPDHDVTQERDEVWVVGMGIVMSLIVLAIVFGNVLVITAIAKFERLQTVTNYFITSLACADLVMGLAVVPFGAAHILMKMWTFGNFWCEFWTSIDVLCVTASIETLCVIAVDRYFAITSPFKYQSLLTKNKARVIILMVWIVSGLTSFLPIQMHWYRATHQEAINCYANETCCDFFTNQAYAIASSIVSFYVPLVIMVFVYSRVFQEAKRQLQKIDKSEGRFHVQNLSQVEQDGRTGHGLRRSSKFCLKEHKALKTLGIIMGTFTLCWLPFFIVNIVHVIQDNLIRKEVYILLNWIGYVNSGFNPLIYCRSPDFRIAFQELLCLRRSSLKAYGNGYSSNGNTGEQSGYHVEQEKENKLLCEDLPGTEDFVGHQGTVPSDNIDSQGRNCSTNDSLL
Integrin beta-1 (Homo sapiens) + Integrin alpha-4 (Homo sapiens), sequence (P05556 whole entry, looked up): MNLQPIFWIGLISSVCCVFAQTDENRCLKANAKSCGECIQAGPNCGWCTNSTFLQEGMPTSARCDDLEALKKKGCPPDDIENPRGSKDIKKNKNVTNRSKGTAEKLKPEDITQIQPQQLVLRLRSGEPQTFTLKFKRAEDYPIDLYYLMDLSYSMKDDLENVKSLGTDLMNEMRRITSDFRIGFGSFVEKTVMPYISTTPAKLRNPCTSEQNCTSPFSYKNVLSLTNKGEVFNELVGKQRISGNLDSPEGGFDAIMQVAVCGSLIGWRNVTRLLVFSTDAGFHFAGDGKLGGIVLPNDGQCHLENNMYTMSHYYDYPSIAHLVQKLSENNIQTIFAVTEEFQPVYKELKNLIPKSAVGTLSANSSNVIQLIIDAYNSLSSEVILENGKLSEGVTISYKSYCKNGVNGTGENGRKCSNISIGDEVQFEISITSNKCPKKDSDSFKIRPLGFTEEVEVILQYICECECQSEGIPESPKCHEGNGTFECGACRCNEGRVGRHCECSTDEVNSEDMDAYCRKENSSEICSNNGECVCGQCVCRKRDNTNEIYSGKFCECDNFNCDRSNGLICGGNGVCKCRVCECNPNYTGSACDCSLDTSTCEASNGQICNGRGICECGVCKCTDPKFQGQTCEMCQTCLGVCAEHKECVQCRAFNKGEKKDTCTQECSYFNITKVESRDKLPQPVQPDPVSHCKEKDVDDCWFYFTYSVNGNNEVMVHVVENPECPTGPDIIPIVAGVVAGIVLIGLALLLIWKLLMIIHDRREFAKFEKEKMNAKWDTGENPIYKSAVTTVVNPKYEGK
Integrin beta-1 (Homo sapiens) + Integrin alpha-4 (Homo sapiens), sequence (P13612 whole entry, looked up): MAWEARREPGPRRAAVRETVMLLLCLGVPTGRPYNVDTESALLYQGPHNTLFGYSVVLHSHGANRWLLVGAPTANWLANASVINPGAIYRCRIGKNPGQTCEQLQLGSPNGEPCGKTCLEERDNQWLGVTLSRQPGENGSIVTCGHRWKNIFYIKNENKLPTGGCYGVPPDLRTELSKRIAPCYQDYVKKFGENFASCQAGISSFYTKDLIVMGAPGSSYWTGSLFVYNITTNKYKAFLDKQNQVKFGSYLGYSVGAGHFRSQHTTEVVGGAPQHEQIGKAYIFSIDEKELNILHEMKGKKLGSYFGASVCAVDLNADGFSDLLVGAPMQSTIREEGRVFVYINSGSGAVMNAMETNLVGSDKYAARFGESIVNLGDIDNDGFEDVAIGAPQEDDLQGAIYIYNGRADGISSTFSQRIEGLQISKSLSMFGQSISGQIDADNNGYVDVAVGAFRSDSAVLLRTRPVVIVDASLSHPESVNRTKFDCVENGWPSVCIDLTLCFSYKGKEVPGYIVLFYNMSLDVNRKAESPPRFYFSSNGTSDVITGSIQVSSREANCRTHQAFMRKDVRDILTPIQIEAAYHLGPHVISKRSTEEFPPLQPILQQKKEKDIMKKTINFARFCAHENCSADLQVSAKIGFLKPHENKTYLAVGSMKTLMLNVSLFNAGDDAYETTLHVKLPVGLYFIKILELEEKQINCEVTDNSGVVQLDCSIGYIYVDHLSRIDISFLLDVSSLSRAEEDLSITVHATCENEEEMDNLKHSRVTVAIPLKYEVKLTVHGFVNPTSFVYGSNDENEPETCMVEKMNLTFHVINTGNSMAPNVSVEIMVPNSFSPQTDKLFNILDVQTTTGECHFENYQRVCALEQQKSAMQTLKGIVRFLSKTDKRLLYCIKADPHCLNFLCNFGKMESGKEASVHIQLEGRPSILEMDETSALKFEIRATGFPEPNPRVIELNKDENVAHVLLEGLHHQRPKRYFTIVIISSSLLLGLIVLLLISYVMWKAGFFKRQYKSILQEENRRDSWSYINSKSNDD
Beta-adrenergic receptor kinase 1 (Homo sapiens), sequence (P25098 whole entry, looked up): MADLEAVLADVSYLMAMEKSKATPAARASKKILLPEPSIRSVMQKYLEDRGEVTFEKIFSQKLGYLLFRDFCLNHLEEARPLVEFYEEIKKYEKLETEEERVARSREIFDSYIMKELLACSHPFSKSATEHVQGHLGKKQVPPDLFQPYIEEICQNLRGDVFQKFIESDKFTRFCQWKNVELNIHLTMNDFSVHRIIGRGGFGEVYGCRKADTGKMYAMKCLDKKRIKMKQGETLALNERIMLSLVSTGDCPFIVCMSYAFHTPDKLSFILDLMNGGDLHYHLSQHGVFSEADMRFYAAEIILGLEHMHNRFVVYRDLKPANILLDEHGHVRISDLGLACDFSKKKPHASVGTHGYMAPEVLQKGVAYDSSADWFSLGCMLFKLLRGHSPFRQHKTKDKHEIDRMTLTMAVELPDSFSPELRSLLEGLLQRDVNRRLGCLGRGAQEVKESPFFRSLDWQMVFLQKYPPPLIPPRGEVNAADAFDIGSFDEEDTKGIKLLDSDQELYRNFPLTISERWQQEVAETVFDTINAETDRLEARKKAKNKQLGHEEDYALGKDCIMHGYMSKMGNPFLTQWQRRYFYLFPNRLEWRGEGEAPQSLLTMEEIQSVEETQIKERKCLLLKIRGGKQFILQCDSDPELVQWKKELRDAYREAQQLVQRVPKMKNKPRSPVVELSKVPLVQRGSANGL

On to `CCOC(=O)c1oc2c(CN3CCN(C)CC3)c(O)ccc2c(=O)c1-c1ccc(Br)cc1`, for which the RGS4–Galpha-o binding response in assay [1] was 132% (active).

In the case of `CCN(CC)S(=O)(=O)c1cccc(-c2n[nH]c(=S)n2/N=C/c2ccc(C(=O)OC)cc2)c1`, the RGS4–Galpha-o binding response in assay [1] is 108% (active).

Turning to `CCn1c(CSCc2c(Cl)cccc2Cl)n[nH]c1=S`, in assay [1], the RGS4–Galpha-o binding response was 55.9% (active).

As for `CCCC(=O)N=c1sc2cccc(F)c2n1C`, the RGS4–Galpha-o binding response in [1] was 58.4% (active).

`Cc1ccc(C(=O)COC(=O)c2ccc3c(c2)C(=O)N(c2cccc4ncccc24)C3=O)cc1` came in with a GTP binding signal, raw median fluorescence (lower = inhibition) (MCF (arbitrary fluorescence units)) in [2] of 151.

On to `CCOC(=O)CSc1nc2c(c(=O)n(Cc3ccccc3Cl)c(=O)n2C)n1C`, for which the RGS4–Galpha-o binding response in assay [1] is 74.3% (active).

In the case of `CN(C)CCNC(=O)/C(=C/c1cccc([N+](=O)[O-])c1)NC(=O)c1ccccc1`, in assay [1], the RGS4–Galpha-o binding response is 119% (active).

Regarding `O=C(NC1CC1)c1ccc2c(c1)NC(=O)c1ccccc1S2`, the RGS4–Galpha-o binding response in assay [1] is 113% (active).

As for `CCn1cc(C(=O)OCC(=O)c2cc(C)n(-c3ccc(OC(F)F)cc3)c2C)c(=O)c2ccc(C)nc21`, the GTP binding signal, raw median fluorescence (lower = inhibition) (MCF (arbitrary fluorescence units)) in assay [2] turned out to be 148.

As to `CN(CC(=O)NC1CCCCC1)S(=O)(=O)c1cccc2cccnc12`, the RGS4–Galpha-o binding response in [1] was 110% (active).

Take `O=C(Nc1cccc(F)c1)c1coc(=O)c(Br)c1`: in assay [1], the RGS4–Galpha-o binding response was 83.8% (active).

For the compound `O=C(Nc1cccc(-c2nc3ccccc3[nH]2)c1)c1ccc(C(=O)Nc2cccc(-c3nc4ccccc4[nH]3)c2)cc1`, the RGS4–Galpha-o binding response in assay [1] is 132% (active).

`C/C(=C/C(=O)N1CCN(C)CC1)C(=O)O`: the RGS4–Galpha-o binding response in [1] is 109% (active).

In the case of `O=C1CCC(=O)N(O)CCCCCNC(=O)CCC(=O)N(O)CCCCCNC(=O)CCC(=O)N(O)CCCCCN1`, in assay [1], the RGS4–Galpha-o binding response was 52.2% (active).

`COc1cc(C(=O)Nc2cc(C(F)(F)F)ccc2N2CCOCC2)ccc1O`: the RGS4–Galpha-o binding response in assay [1] is 79.2% (active).

Take `CCC(=O)Nc1c(S(=O)(=O)c2ccccc2)c2nc3ccccc3nc2n1Cc1ccccc1`: the RGS4–Galpha-o binding response in assay [1] is 89.8% (active).

As to `Cc1ccccc1CS(=O)(=O)CC1(O)CCN(C(=O)c2cccc(C(F)(F)F)c2)CC1`, in assay [1], the RGS4–Galpha-o binding response is 110% (active).

In the case of `O=c1[nH]c2ccccc2s1`, the RGS4–Galpha-o binding response in assay [1] was 88.6% (active).

`COc1ccc(-c2nn(-c3ccccc3)cc2C(=O)Nc2nccs2)cc1OC`: the RGS4–Galpha-o binding response in assay [1] was 90.3% (active).

`COc1ccc(CCC(=O)OCC(=O)Nc2ccc(C)c(S(=O)(=O)N(C)C)c2)cc1`: the RGS4–Galpha-o binding response in [1] is 84.4% (active).

Turning to `Cc1ccc(OCC(O)CN2CCN(CC(O)COc3ccc(C)cc3Cl)CC2)c(Cl)c1` (centres undefined), the RGS4–Galpha-o binding response in assay [1] is 139% (active).

`CCOc1cc(C(=O)N2CCc3cc(OC)c(OC)cc3C2)ccc1OC(F)F`: the RGS4–Galpha-o binding response in assay [1] was 128% (active).

As for `O=C(CN1CCOCC1)Nc1ccccc1`, the RGS4–Galpha-o binding response in assay [1] is 115% (active).

Turning to `Cc1c(CN2CCCC(C(=O)c3cccc(Cl)c3)C2)c(=O)n(-c2ccccc2)n1C` (centres undefined), the RGS4–Galpha-o binding response in assay [1] is 107% (active).

`Cc1cc(C)nc(/N=C2\NC(=O)CC(C(=O)O)N2c2ccc(Cl)cc2Cl)n1` (centres undefined): the RGS4–Galpha-o binding response in assay [1] is 117% (active).

For `CC(C)Cc1nc(Nc2ccc(S(=O)(=O)N3CCCC3)cc2)c2nnn(Cc3ccccc3)c2n1`, the RGS4–Galpha-o binding response in assay [1] was 135% (active).

For the compound `CN(C)CCN=c1cc(-c2ccccc2)oc2ccc(Cl)cc12`, the RGS4–Galpha-o binding response in assay [1] was 110% (active).

On to `CC(C)(C)NC(=O)c1cccc(NC(=O)Cc2ccc(Br)cc2)c1`, for which the RGS4–Galpha-o binding response in [1] was 79.3% (active).

Turning to `CCCn1c(C)cc(C(=O)COC(=O)c2c(C)nn(-c3ccccc3)c2C)c1C`, the RGS4–Galpha-o binding response in [1] is 76.2% (active).

As for `COc1ccc(C(=O)NNc2cc(C)nc(NNC(=O)c3ccc(OC)cc3)n2)cc1`, the RGS4–Galpha-o binding response in assay [1] is 79.6% (active).

In the case of `CSc1ccc(CN2C(=O)NC3(CCCCCC3)C2=O)cc1`, in assay [1], the RGS4–Galpha-o binding response was 106% (active).

Consider `Cc1ccc(-n2c(SCC(=O)Nc3ncc(Cl)cc3Cl)nc3ccccc32)cc1`, for which the RGS4–Galpha-o binding response in assay [1] was 86.2% (active).

As for `CCC(=O)N1CCC(C(N)=O)(N2CCCCC2)CC1`, in assay [1], the RGS4–Galpha-o binding response is 133% (active). For the same compound, the GFP response vs DMSO in assay [3] is 99% (inactive); in assay [4], 102% (inactive); in [5], 99.8% (inactive); in [6], 104% (inactive). The percent response vs DMSO in [7] is 99.4% (inactive).

Consider `Cc1ccccc1NC(=S)N(CCCN1CCOCC1)Cc1cccs1`, for which, in assay [1], the RGS4–Galpha-o binding response is 105% (active).

Turning to `CC(=O)N1CC[n+]2c(-c3ccc([N+](=O)[O-])cc3)csc21`, the RGS4–Galpha-o binding response in assay [1] is 57% (active).

As to `Oc1ccc(-c2onc3ccc(Cl)cc23)cc1`, the RGS4–Galpha-o binding response in [1] is 118% (active).

Take `CC1(C)C=C2[C@H]3CC[C@@H]4[C@@]5(C)CCC(=O)C(C)(C)[C@@H]5CC[C@@]4(C)[C@]3(C)CC[C@@]2(C(=O)O)CC1`: the RGS4–Galpha-o binding response in assay [1] is 119% (active).

One may read the inhibition as the change of the read-out against control, counted positive when it falls. Regarding `COc1cccc(/C=C/C(=O)c2c(O)cc(C)oc2=O)c1O`, the GFP response, % of DMSO in assay [8] was 94.1% (inactive). For the same compound, the inhibition in [9] was -3.16% (inactive); in [13] it was 10.4% (inactive); in [17], -4% (inactive). The superoxide response (% of plate) in [10] was 80.7% (inactive). In addition, the aptamer binding inhibition in assay [11] is 3% (inactive). Also, the response in assay [12] was 17.4% (inactive); in assay [14], 2.77% (inactive). The binding (% of control) in assay [15] is 104% (inactive). Moreover, the efflux inhibition (fraction of control) in assay [16] is 0.19 (inactive). For the same compound, the differentiation response in assay [18] is 5.6% (inactive).

Regarding `COc1ccc(C(=O)NCC2OCCc3ccccc32)cc1` (centres undefined), the GFP response, % of DMSO in assay [8] is 91.3% (inactive). In addition, the inhibition is -2.27% (inactive) in assay [9], 7.24% (inactive) in assay [13] and 4% (inactive) in assay [17]. Also, the superoxide response (% of plate) in assay [10] was 92.6% (inactive). Moreover, in [11], the aptamer binding inhibition was 1% (inactive). The response in assay [12] is -2.23% (inactive); in assay [14] it was -0.15% (inactive). Besides, the binding (% of control) in assay [15] was 103% (inactive). The efflux inhibition (fraction of control) in [16] is -0.28 (inactive). For the same compound, in [18], the differentiation response is 2.46% (inactive).

(Values after PubChem BioAssay.)
